Pf apPOL inh – Pf-apPOL inhibitors, biochemical, fluorescence; AID 1794808, 2022; Recombinant Pf-apPOL, molecular beacon fluorescence, 1.5 h; inhibition, % at 10 µM; 210,000 compounds, 0.25% hits; Plasmodium falciparum apicoplast DNA polymerase (apPOL)
mHTT-CaM PPI inh – mutant huntingtin-calmodulin interaction inhibitors – biochemical, AlphaScreen, primary screen. P42858. AlphaScreen His-mHTT/GST-CaM binding, luminescence. inhibition, % at 15 µM. 190,000 compounds, 3.6% hits;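 further: 0% = both proteins with DMSO and 100% = one protein alone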
Target sequence (P42858 whole entry, looked up, stated change not applied): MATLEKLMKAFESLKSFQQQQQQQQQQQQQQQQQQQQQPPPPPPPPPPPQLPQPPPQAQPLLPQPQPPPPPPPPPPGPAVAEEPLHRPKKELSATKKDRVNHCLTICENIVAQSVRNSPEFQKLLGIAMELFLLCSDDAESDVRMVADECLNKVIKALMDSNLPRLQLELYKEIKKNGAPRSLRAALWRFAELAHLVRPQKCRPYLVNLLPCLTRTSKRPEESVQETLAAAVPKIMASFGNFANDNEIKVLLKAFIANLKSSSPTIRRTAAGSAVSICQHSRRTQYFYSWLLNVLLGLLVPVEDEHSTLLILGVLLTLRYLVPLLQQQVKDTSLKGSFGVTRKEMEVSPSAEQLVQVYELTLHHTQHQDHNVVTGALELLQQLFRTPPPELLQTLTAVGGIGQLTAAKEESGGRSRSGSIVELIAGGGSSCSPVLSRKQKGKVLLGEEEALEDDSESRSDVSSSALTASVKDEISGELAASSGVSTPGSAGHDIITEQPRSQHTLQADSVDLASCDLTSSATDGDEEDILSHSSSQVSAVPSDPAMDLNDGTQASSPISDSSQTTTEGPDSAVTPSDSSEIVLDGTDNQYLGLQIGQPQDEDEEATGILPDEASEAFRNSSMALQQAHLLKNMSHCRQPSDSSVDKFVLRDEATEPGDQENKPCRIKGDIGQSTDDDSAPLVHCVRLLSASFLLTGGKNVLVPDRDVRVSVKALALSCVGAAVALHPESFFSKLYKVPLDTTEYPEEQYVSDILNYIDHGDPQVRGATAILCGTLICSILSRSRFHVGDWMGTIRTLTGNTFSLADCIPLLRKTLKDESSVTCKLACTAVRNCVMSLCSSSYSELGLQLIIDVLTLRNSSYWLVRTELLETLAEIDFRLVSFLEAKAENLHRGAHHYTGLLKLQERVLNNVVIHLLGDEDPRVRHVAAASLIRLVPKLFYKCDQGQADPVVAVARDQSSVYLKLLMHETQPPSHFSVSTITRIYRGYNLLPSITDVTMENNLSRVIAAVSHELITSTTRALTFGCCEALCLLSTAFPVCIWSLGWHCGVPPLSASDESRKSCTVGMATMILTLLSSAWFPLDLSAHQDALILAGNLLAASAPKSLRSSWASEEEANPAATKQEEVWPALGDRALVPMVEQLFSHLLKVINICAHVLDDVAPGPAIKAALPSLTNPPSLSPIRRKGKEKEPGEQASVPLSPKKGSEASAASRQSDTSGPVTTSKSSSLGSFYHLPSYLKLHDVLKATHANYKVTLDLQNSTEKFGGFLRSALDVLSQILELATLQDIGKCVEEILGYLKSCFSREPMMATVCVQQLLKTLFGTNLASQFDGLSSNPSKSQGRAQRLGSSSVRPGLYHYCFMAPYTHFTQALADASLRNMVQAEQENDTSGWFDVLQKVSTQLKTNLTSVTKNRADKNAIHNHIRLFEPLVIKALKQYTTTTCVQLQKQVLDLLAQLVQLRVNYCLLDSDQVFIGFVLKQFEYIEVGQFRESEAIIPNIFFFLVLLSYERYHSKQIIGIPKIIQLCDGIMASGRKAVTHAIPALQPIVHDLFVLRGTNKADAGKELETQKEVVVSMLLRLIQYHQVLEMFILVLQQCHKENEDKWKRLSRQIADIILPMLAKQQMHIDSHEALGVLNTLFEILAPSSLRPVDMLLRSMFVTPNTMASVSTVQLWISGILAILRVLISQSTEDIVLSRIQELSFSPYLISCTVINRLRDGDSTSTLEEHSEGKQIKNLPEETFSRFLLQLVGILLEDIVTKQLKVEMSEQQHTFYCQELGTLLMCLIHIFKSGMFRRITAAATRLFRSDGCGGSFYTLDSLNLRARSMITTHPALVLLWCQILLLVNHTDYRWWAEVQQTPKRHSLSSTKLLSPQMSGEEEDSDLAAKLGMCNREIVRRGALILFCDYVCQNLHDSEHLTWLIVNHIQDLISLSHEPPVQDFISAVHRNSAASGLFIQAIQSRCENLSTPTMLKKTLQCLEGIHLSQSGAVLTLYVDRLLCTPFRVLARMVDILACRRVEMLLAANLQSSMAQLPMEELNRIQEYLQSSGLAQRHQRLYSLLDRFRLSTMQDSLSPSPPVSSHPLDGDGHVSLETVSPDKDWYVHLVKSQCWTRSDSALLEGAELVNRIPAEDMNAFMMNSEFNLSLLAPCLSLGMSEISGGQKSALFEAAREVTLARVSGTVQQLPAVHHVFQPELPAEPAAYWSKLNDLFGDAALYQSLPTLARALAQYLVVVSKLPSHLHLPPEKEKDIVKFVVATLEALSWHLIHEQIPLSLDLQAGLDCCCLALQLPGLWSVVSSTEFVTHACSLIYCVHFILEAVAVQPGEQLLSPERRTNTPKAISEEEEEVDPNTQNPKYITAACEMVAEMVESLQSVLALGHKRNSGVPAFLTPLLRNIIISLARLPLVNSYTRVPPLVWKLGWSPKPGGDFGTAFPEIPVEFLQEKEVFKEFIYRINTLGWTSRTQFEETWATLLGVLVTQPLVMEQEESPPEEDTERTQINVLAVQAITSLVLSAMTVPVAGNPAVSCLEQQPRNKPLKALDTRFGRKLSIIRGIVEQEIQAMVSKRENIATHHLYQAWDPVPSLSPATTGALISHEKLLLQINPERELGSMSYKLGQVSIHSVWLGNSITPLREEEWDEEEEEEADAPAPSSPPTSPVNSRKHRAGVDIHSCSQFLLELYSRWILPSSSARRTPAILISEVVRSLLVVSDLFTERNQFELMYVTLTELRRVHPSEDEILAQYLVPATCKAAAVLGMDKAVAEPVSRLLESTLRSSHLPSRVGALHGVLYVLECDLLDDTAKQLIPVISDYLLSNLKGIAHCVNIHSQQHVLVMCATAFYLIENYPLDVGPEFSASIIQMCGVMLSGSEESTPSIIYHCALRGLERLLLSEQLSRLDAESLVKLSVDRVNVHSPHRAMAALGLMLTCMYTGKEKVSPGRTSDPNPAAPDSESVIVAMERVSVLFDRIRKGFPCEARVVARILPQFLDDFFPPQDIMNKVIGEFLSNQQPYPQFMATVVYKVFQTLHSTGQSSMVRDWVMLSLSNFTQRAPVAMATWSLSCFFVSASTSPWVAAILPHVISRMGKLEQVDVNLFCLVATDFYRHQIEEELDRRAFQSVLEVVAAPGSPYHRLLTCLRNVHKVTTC
* hit, by the source's call; nt = no result shown. Only a selection was taken, and hits are over-represented in it overall. No stated cut-off is given here; in the data, active means inhibition above about 50%; inactive means the rest.

SMILES	Pf apPOL inh	mHTT-CaM PPI inh
CC1(C)CC(C)(c2ccc(Cl)cc2)c2ccccc2N1 (stereo unspecified)	-9.8	85.0*
N#Cc1c(N)nc(SCC(=O)c2ccccc2)c(C#N)c1-c1ccc(O)cc1	-1.6	62.0*
Cc1ccc(C2CC(C(F)(F)F)n3nc(C(=O)N4CCCC4)cc3N2)cc1 (stereo unspecified)	-5.2	32.0
C=CCNC(=O)C1Cc2ccccc2N2CCN(c3cc(Cl)ccc3OC)CC12 (stereo unspecified)	0.7	54.9*
O=C1OC(/C=C/c2cccc([N+](=O)[O-])c2)=NC/1=C/c1ccccc1[N+](=O)[O-]	-2.1	-2.0
Cc1nn(Cc2ccc(C(=O)Nc3cccc(C(=O)O)c3)o2)c(C)c1Cl	9.4	3.0
CC(C)C(=O)Nc1ccc2c(c1)CC(C(=O)NCCCc1ccccc1)CO2 (stereo unspecified)	-1.6	-0.1
O=C1OC(Nc2ccc(F)c(F)c2)c2ccccc21 (stereo unspecified)	-0.9	-1.0
CCC1CCCCN1C(=O)c1ccc2ncc3c(=O)n(-c4ccccc4)[nH]c3c2c1 (stereo unspecified)	0.5	66.4*
CCCc1cc(=O)n2[nH]c(C)c(-c3ccccc3)c2n1	1.2	4.9
COc1ccc(C2C3=C(CC(C)(C)CC3=O)OC3=C2C(=O)CC(C)(C)C3)cc1OC	2.0	-2.7
CCCC(=O)NC(c1ccc(Cl)cc1)c1ccc2cccnc2c1O (stereo unspecified)	6.0	99.0*
CCOc1cc(/C=C2\C(=O)NN(c3ccc(Br)cc3)C2=O)cc(Cl)c1O	0.8	35.0
Cc1ccc(-c2nc3ncccc3o2)cc1NC(=O)c1cccc(Cl)c1	0.1	-4.0
O=C(c1cccnc1N1CCNC(c2ccccc2)C1)N1CCC(Cc2ccccc2)CC1 (stereo unspecified)	12.0	73.5*
FC(F)(F)c1cccc(Sc2ncnc3c(-c4ccccc4)c(C(F)(F)F)sc23)c1	-1.2	nt
COc1cc(O)c(C(CCN2CCN(c3ccccc3)CC2)c2ccc(N(C)C)cc2)c(OC)c1 (stereo unspecified)	-1.7	97.3*
Clc1ccc(CN2CCc3nc(Nc4ccc5c(c4)OCCO5)ncc3C2)cc1	-1.0	76.8*
CCc1ccc(C2C(C#N)=C(N)N(c3ccccc3)C3=C2C(=O)CC(C)(C)C3)s1 (stereo unspecified)	-7.8	50.0*
CC(C)Cc1nc(S(=O)(=O)c2ccccc2)c(N2CCOCC2)o1	3.0	-3.0
Cc1cccc2[nH]c(-c3ccc(NC(=O)c4ccc(N)cc4)cc3)nc12	-2.4	21.0
Cc1ccc(C(=O)N2CCC(n3c(-c4ccco4)nc4cccnc43)C2)cc1F (stereo unspecified)	-1.0	72.0*
Cc1nc(SCC(=O)NCc2ccccc2)n[nH]1	-5.3	0.8
Cn1cc(CC(=O)Nc2ccc(F)cc2F)c2ccccc21	2.4	6.0
Cc1cc(CNC(=O)C2(c3ccc(F)cc3)CC2)c(C)o1	-4.3	5.2
SMILES	Pf apPOL inh	mHTT-CaM PPI inh
Cc1ccc(-n2nc3c(c2NC(=O)c2ccco2)CSC3)cc1	-3.8	33.0
CCOc1ccc(OCC)c(NC(=O)C2CCC(CNS(=O)(=O)c3cccs3)CC2)c1 (stereo unspecified)	-5.5	4.0
Cc1ccccc1CNC(=O)C1(C)CCCN(S(=O)(=O)c2ccc(F)cc2)C1 (stereo unspecified)	-1.2	-6.0
CC1=NN(c2ccc(Cl)c(Cl)c2)C(=O)/C1=C/c1ccc(N(C)C)cc1	1.4	44.0
O=C(c1cc(-c2ccco2)[nH]n1)N1CCC(COCc2ccccc2)CC1	-0.5	59.4*
O=C(Nc1ccc(N2CCCC2)cc1)C(Cl)(Cl)Cl	-8.6	73.6*
COc1ccc(C(=O)CSc2nnc(-c3ccco3)n2-c2ccccc2)cc1	-1.1	5.6
Cc1occc1C(=O)Nc1cccc(NC(=O)c2ccoc2C)c1	7.1	17.9
Cc1cc(C)c(S(=O)(=O)N2CCC(c3noc(-c4ccccc4)n3)CC2)c(C)c1	-1.7	100.3*
COc1cccc(/C=C2\C(=O)NN(c3cccc(C(F)(F)F)c3)C2=O)c1	-2.5	85.0*
COc1ccc(CNc2ccc([N+](=O)[O-])cc2C)c(OC)c1C	-6.4	1.4
COC(=O)c1cc(Nc2ccccc2F)c2ccccc2n1	-1.4	-8.1
Cc1csc2nc(CSc3nc4ccccc4s3)c(Cl)n12	0.4	-2.0
CC(C)(C)c1ccc(Cn2c(N)nc3ccccc32)cc1	-4.5	88.7*
CCC(C)NC(=O)C1(C)CCC(=O)N1CCc1ccccc1 (stereo unspecified)	4.1	-4.0
CCn1cc(NC(=O)NCCc2c[nH]c3ccccc23)c2ccccc21	-0.5	72.2*
COc1ccccc1Nc1c([N+](=O)[O-])c(=O)oc2ccccc12	1.6	10.0
COc1cc(C(F)(F)F)nc2ccc(C#CCOC(=O)c3ccccc3)cc12	3.5	nt
CC1CCN(Cc2cc([N+](=O)[O-])c(O)c3ncccc23)CC1	-88.8	100.0*
Cc1cc(C(=O)NCC2CCN(C(=O)NC(C)(C)C)CC2)no1	-4.5	-11.0
CCN(CCN1C(=O)c2ccccc2C1C(=O)NC1CCCCCC1)c1ccccc1 (stereo unspecified)	-17.3	32.0
COc1ccc(C(=O)N2CCc3cn(C)c4cccc(c34)C2)c(OC)c1	-2.3	47.5
COc1ccc(Cc2nnc(NC(=O)Nc3cccs3)o2)cc1	-0.9	53.6*
Cc1cccc(C(=O)Nc2nnc3ccccn23)c1	-6.9	21.7
Cc1nnc(NC(=O)c2csc(-c3cnccn3)n2)s1	46.7	-12.5
SMILES	Pf apPOL inh	mHTT-CaM PPI inh
Cc1nc(N)[nH]c(=O)c1Oc1ccccc1	-2.3	-1.8
CCSc1nnc2c(n1)OC(c1cc3c(cc1[N+](=O)[O-])OCO3)Nc1ccccc1-2 (stereo unspecified)	1.9	53.0*
COc1ccc(-c2ccc([C@H]3[C@@H]4C=CCC[C@@]4(C)C(=O)N3Cc3ccccc3)c(F)c2)cc1OC	-0.4	37.0
Cc1cccc(CNC(=O)c2nn(C)c3c2CN(C(=O)c2cccc(C)c2)CC3)c1	-6.6	74.3*
COc1ccc(NC(=O)N2CCC3(C2)C(=O)N(C)c2ccccc23)cc1 (stereo unspecified)	-3.2	3.4
CCCC1c2ccc(C)n2CCN1C(=O)Nc1ccc(Cl)cc1 (stereo unspecified)	-3.8	50.5*
COc1cccc(CN=Cc2[nH]c3ccc(Br)c(Cl)c3c2O)c1OC	-3.2	14.0
CC(C)c1ccc(CNC(=O)c2cn3ccccc3n2)cc1	-5.1	1.5
O=C(NCc1cccc(F)c1)C1CCN(c2cn[nH]c(=O)c2)CC1	-3.5	0.8
COCCCNC(=O)N1CCCC1c1ccc(Cl)cc1 (stereo unspecified)	-2.3	-5.9
CCOC(=O)c1ccc(Oc2coc3c(CN(C)C)c(O)ccc3c2=O)cc1	-2.8	1.6
CCC(C(=O)O)N1C(=O)C(=Cc2ccc(O)c(OC)c2)SC1=S (stereo unspecified)	-36.5	31.7
COc1ccc(C)cc1N1CCN(C(=O)c2ccccc2C)C(C)C1=O (stereo unspecified)	-0.9	2.9
Cc1cc(C)cc(-n2nc3c(c2NC(=O)c2ccco2)CSC3)c1	-9.8	65.0*

High-throughput results: PubChem BioAssay, University of Kansas High Throughput Screening Laboratory
